From PubChem BioAssay
Sampled rows, rich in hits. Any-hit rate of the full collection: about 3.8%.
B2AR ag – beta2AR agonists driving receptor internalization, primary screen, cell-based, FAP fluorogen, flow cytometry. response, % (no concentration beside the values). 340,000 tested, 0.43% active. Am2.2-beta2AR cells. Beta-2 adrenergic receptor (Homo sapiens), P07550;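 active = response above a set limit, near 3 SD of response in nonfluorescent compounds, cut at about 42% in these data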
Target sequence (P07550 whole entry, looked up): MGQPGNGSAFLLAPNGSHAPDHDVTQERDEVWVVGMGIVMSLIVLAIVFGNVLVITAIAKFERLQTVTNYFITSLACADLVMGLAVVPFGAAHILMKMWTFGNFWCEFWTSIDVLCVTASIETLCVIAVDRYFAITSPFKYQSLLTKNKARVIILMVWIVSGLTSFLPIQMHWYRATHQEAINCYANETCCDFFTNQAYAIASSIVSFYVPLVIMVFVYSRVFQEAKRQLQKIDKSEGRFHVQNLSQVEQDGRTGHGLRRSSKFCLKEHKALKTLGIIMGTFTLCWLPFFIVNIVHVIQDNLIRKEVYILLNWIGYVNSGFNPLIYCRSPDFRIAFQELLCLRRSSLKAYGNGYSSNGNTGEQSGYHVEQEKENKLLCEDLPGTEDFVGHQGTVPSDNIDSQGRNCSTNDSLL
tim10-1 inh – growth inhibitors of tim10-1 mutant yeast, primary screen, luminescence, uHTS | S. cerevisiae tim10-1 ts strain growth, BacTiter-Glo, 24 h | inhibition, % at 20 µM | 330,000 tested, 2.2% active;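 active = inhibition of at least 40%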;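 also: mutant grown at 25 °C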
TIM10 inh – growth inhibitors of isogenic TIM10 control yeast, primary screen, counter-screen for tim10-1 yeast inhibitor project, luminescence, uHTS; S. cerevisiae TIM10 strain growth, BacTiter-Glo luminescence, 24 h; 330,000 tested, 1.4% active; inhibition, % at 10 µM;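 active = inhibition of 40% or more at the single tested concentration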;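 also: wild-type TIM10 isogenic control strain grown at permissive 25 °C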
PfHsp90 yeast 2 – growth inhibition of PfHsp90-expressing yeast, primary screen, antimalarial PfHsp90 inhibitor project, S. cerevisiae, BacTiter-Glo luminescence, single point, set 2 | inhibition, % at 9.4 µM | BacTiter-Glo ATP, 48 h; yeast lacking PDR1 and PDR3 efflux regulators | AID 504621, 2011 | 310,000 tested, 0.32% active;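 active = every replicate shows inhibition above about 80%, whatever the replicate mean, limit read from the data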
tim23-1 inh – growth inhibitors of tim23-1 mutant yeast, primary screen, luminescence, uHTS | S. cerevisiae tim23-1 growth, BacTiter-Glo luminescence, 24 h | inhibition, % at 20 µM | 330,000 tested, 1.3% active | AID 463212, 2010;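 active = growth inhibition of the mutant yeast at or above 50%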;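 also: temperature-sensitive mutant grown at 25 °C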
tim10-1 confirm – growth inhibitors of tim10-1 mutant yeast, confirmation, single concentration, luminescence, S. cerevisiae; 7,400 tested, 56% active; shares compounds with tim10-1 inh; S. cerevisiae tim10-1 ts strain growth, BacTiter-Glo, 24 h; inhibition, % at 20 µM;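 active = inhibition of yeast growth at or above a set limit in either of two repeat tests at 20 µM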;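 also: tim10-1 mutant grown at permissive 25 °C to find synthetic lethal compounds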
Each line names hits and unclear results; the compound was inactive in the other large screens (follow-up assays come after a bar, where shown); ! = not active in a repeat.

COc1ccc(NP(=O)(Oc2ccccc2OC)Oc2ccccc2OC)cc1	tim10-1 inh 41 | tim10-1 confirm inactive
O=C(CN1CCOCC1)Nc1ccc(Br)cc1C(=O)c1ccccc1	tim10-1 inh 40 | tim10-1 confirm inactive
COc1ccccc1OP(=O)(Nc1ccc(Br)cc1)Oc1ccccc1OC	none
CCOC(=O)C1(CCc2ccccc2)CCN(Cc2cccc3c2OCO3)CC1	tim10-1 inh 40 | tim10-1 confirm inactive
O=C1CC(N2CC=C(c3ccccc3)CC2)C(=O)N1c1ccc(F)cc1 (configuration not stated)	tim10-1 inh 43 | tim10-1 confirm 42
O=C1NC(=O)N(c2ccccc2)C(=O)/C1=C/C=C/c1ccco1	B2AR ag 59
CN1C(=O)/C(=C/C=C/c2ccco2)C(=O)NC1=S	B2AR ag 58
Cc1c(C(=O)Nc2ccccc2)cc(-c2ccccc2)n1CCCN1CCOCC1	none (no result: PfHsp90 yeast 2)
O=S(=O)(c1ccccc1)N1CCN2CCCC2C1 (configuration not stated)	none
Cc1ccc2c(C)cccc2c1	none (no result: tim10-1 inh, TIM10 inh, tim23-1 inh)
CCCCNC(=O)c1c(N)n(CCCOC)c2nc3ccccc3nc12	none (no result: PfHsp90 yeast 2)
COC(=O)C1=C(c2ccc(OC(F)(F)F)cc2)C[C@@H]2CC[C@H]1N2C(=O)N1CCCCC1	none
Cc1cccc(-c2nc3ccc(C(=O)N4CCC5(CC4)OCCO5)cc3nc2-c2cccc(C)c2)c1	tim10-1 inh 40 | tim10-1 confirm inactive
O=C(c1ccc2c(c1)N(Cc1ccccc1)CCS2)N1CCC2(CC1)OCCO2	tim10-1 inh 42 | tim10-1 confirm inactive
CCN1C[C@]2(COC)CC[C@H](O)[C@]34C1[C@](O)([C@@H](OC)[C@H]23)[C@@]1(O)C[C@H](OC)[C@H]2C[C@@H]4[C@@H]1[C@H]2OC	none
Cc1cccc(N2C(=O)NC(=O)/C(=C\C=C\c3ccco3)C2=O)c1	B2AR ag 69
Cc1ccccc1-[n+]1c(-c2ccccc2)cc(-c2ccccc2)cc1-c1ccccc1	tim10-1 inh 42 | tim10-1 confirm inactive
CCOc1ccc(N2C(=O)/C(=C/c3ccc(C)o3)C(=O)NC2=S)cc1	none
C[C@]12CCC3C(CC[C@H]4C[C@@H](O)CC[C@]34C)C1CC[C@@H]2OC(=O)[C@H](N)CCCCN (some centres not stated)	none
C=C1C(=O)O[C@@H]2C[C@@H](C)[C@@H]3C=CC(=O)[C@@]3(C)[C@@H](OC(=O)CC(=O)O[C@H]3[C@@H]4C(=C)C(=O)O[C@@H]4C[C@@H](C)[C@@H]4C=CC(=O)[C@]43C)[C@H]12	B2AR ag 48
Cc1ccc(/C=C2\C(=O)NC(=S)N(c3cccc(F)c3)C2=O)o1	B2AR ag 50
CC1CC2(C)C(=CC1=O)CCC1C3CCC(C)(O)C3(C)CC3OC312 (configuration not stated)	none (no result: tim10-1 inh, TIM10 inh, tim23-1 inh)
O=C(COC(=O)Cc1ccccc1)Nc1ccc(SC(F)F)cc1	tim10-1 inh 43 | tim10-1 confirm inactive
CC(=O)OC1CCC2(C)C(CCC3C4CC(N5CC5)C(C(C)=O)C4(C)CC(=O)C32)C1 (configuration not stated)	none (no result: tim10-1 inh, TIM10 inh, tim23-1 inh)
C=C1C(=O)OC2C1CCC(C)C1(O)C=CC(=O)C21C (configuration not stated)	none (no result: tim10-1 inh, TIM10 inh, tim23-1 inh)
Nc1c(C(=O)NC2CCCC2)c2nc3ccccc3nc2n1CC1CCCO1 (configuration not stated)	tim10-1 inh 56 | tim10-1 confirm inactive
CCN(CC)c1ccc(C=C2C(=O)NC(=S)NC2=O)cc1	B2AR ag 51
Cc1cc(/C=C2\C(=O)NC(=O)N(c3ccc(Cl)cc3)C2=O)c(C)n1-c1sc2c(c1C#N)CCCC2	tim10-1 inh 41 | tim10-1 confirm inactive
C[C@H](NC(=O)N1C[C@H]2C[C@@H](C1)c1cccc(=O)n1C2)C(=O)Nc1ccccc1F	none
COCCNC(=O)CN1C(=O)C(C)N=C(c2ccccc2)c2cc(Cl)ccc21 (configuration not stated)	tim10-1 inh 41 | tim10-1 confirm inactive
NCCc1c(Cc2ccccc2)[nH]c2ccccc12	none (no result: PfHsp90 yeast 2)
O=[N+]([O-])c1cccc(NP(=O)(N2CC2)N2CC2)c1	none (no result: tim10-1 inh, TIM10 inh, tim23-1 inh)
CN(C)c1ccc(/C=C/C=C2/C(=O)NC(=O)N(c3ccccc3)C2=O)cc1	none (no result: tim10-1 inh, TIM10 inh, tim23-1 inh)
C=C1C(=O)O[C@@H]2C[C@@H](C)[C@@H]3C4OC4C(=O)[C@@]3(C)[C@@H](O)[C@H]12 (some centres not stated)	B2AR ag 43
COc1nc(NC(C)C)nc(NC(C)C)n1	none
CN(C)c1ccc(C=C2C(=O)NC(=S)NC2=O)cc1	none (no result: tim10-1 inh, TIM10 inh, PfHsp90 yeast 2, tim23-1 inh)
CC(=O)OC(C)(C)/C=C/C(=O)[C@](C)(O)C1[C@H](O)C[C@@]2(C)C3CC=C4C(C[C@H](O)C(=O)C4(C)C)[C@]3(C)C(=O)C[C@]12C (some centres not stated)	B2AR ag 66
CC1(C)C(C(=O)N2CCN(c3ccc(Cl)cc3)CC2)C1(C)C	none
CCOC(=O)c1c(-n2c(C)cc(/C=C3\C(=O)NC(=O)N(C)C3=O)c2C)sc2c1CCCC2	none
Cc1nc2cc(-c3ccccc3)nn2c(C)c1CCC(=O)N1CCC2(CC1)OCCO2	none (no result: PfHsp90 yeast 2)
CSc1ccc(CNC(C)C(O)c2ccccc2)cc1 (configuration not stated)	none (no result: PfHsp90 yeast 2)
CN1C(=O)N(C)C(=O)C(NS(=O)(=O)c2ccc(N)cc2)(c2ccccc2)C1=O	none (no result: tim10-1 inh, TIM10 inh, tim23-1 inh)
COC(=O)C1=C(c2ccc(OC(F)(F)F)cc2)C[C@@H]2CC[C@H]1N2C(=O)NC(C)C	none
Cc1c(CCN)ccc2c1[nH]c1ccccc12	tim10-1 inh 41 | tim10-1 confirm inactive
c1ccc(CCn2nnnc2CN2CCC(n3nnc4ccccc43)CC2)cc1	none
CN1CC(C(=O)c2cccc(C(F)(F)F)c2)C(c2ccc(Cl)cc2)C1 (configuration not stated)	tim10-1 inh 41 | tim10-1 confirm inactive
Oc1ccc(C2NCc3ccccc3-n3cccc32)cc1Cl (configuration not stated)	tim10-1 inh 44! | tim10-1 confirm 34
Cc1ccsc1/C=C1\C(=O)NC(=S)N(C)C1=O	B2AR ag 55
Cc1ccccc1[N+](=O)[O-]	none
